HCV inh: blocks hepatitis C virus. 340,000 tested, 3.4% active. Huh7.5.1 HCVcc-Cre infection, luciferase reporter, 44 h. Potency, µM (doses to about 41.8 µM), for inactives: top-dose activity change, negative = inhibition, most hits filed as inhibitors; also: potency is read from the fitted curve at half-maximal effect
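Luciferase read-out (15 sec integration) after a 15 min room-temperature substrate step quantifies HCVcc-Cre infection. Cells, 1,000 per well, had compound added 4 h post-plating, then virus at ~0.5 moi, and were cultured 44 h.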
HCMV antiviral: human cytomegalovirus inhibition; activity change, negative = inhibition, % at 57.5 µM; HFF cells, HCMV-luciferase reporter, 72 h; stronger effect = lower value; 410,000 tested, 4.5% active; AID 1259415; in the data active = activity change below about -60%; inconclusive = no clear call, values can overlap the other calls; inactive = above about -39%
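Human foreskin fibroblasts infected with luciferase-reporter HCMV at MOI 1 PFU/cell, compounds at two doses. Luciferase measured 72 h post infection; normalized to buffer-only basal and Salinomycin (10uM) controls.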
Pf growth 48h: P. falciparum growth inhibition at 48 hours (one generation); P. falciparum luciferase growth in erythrocytes, 48 h; Potency, µM (highest dose often 28.7 µM), without a hit: top-dose activity change, negative = inhibition, hits mostly inhibitors; 310,000 tested, 5.9% active; AID 504832; also: potency is read from the fitted curve at half-maximal effect
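In quantitative HTS format, infected erythrocytes bearing luciferase-reporter parasites were treated for a single generation at 37 C. Luminescence after adding detection reagent served as the growth measure.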
Pf growth 96h: P. falciparum growth inhibition at 96 hours | P. falciparum luciferase reporter growth, 96 h | Potency, µM (highest dose often 28.7 µM), for the others: at the highest dose activity change, negative = inhibition, hits mostly inhibitors | 320,000 tested, 6.9% active | AID 504834; also: potency is read from the fitted curve at half-maximal effect
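96 h incubation, 37 C, 5% CO2, of luciferase-reporter P. falciparum-infected RBCs (2% hematocrit, 0.05% parasitemia final) with test compounds; endpoint luminescence.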
Active calls of the source: *; [ ] = dose if it differs, or a comment. In the library only some 13% were active in any assay of this set; here they are far more common. Unless noted, calls follow the shape of the dose curve; as a rule, active = well fitted inhibition curve with a large enough effect; inconclusive = small, poorly fitted or top-dose-only effect, or another doubt; inactive = no such curve, though single readings can be large or run the other way. % is scaled to controls: 0 for no effect and ±100 for the full control effect.

How did C=CCn1c(SCC(=O)NCc2ccco2)nc2sc3c(c2c1=O)CCCC3 do in these assays?
HCV inh: 0%; HCMV antiviral: -17; Pf growth 96h: inconclusive

How did Cc1cc(C)c2nc(N3CCCN(C(=O)c4ccco4)CC3)c(C#N)cc2c1 do in these assays?
HCV inh: inconclusive; HCMV antiviral: 12; Pf growth 48h: 0%; Pf growth 96h: inconclusive

Results for O=C(CSc1c2c(nc3cc(Cl)ccc13)CCCC2)NCCN1CCOCC1 ?
HCV inh: -21%; HCMV antiviral: 12; Pf growth 48h: -13%; Pf growth 96h: 13%

Results for O=C(CSc1nc2c([nH]c3ccccc32)c(=O)n1-c1ccccc1)Nc1ccccc1C(F)(F)F ?
HCMV antiviral: 36

How did C/C(=N/NC(=O)c1cc(-c2ccccc2)nc2c(Cl)cccc12)c1cccnc1 do in these assays?
HCV inh: inconclusive; HCMV antiviral: inconclusive; Pf growth 48h: inconclusive; Pf growth 96h: 10µM*

What do the screens show for `Oc1ccccc1-c1cc(C(F)(F)C(F)F)[nH]n1`?
HCV inh: inconclusive; HCMV antiviral: -33; Pf growth 48h: inconclusive; Pf growth 96h: 16%

How did O=C(CSc1ccc(Cl)cc1)Nc1cccc(-c2nc3ccccc3[nH]2)c1 do in these assays?
HCV inh: inconclusive; HCMV antiviral: 24; Pf growth 48h: 3.7µM*; Pf growth 96h: inconclusive

How did C=CCOc1ccc(CNC(C)(C)C)cc1OC do in these assays?
HCV inh: -1%; HCMV antiviral: -1; Pf growth 48h: 8%; Pf growth 96h: -18%

How did Clc1ccc(-c2csc(-c3nc(-c4ccc(Br)s4)cs3)n2)cc1 do in these assays?
HCMV antiviral: 1

What do the screens show for `CCN(CC)CCNC(=O)Cn1ncc2c([nH]c3ccccc32)c1=O`?
HCMV antiviral: 6

Results for COC(CN(C)C(=O)c1ccc2c(c1)NC(=O)c1ccccc1S2)OC ?
HCV inh: 12%; HCMV antiviral: 46; Pf growth 48h: 1.5µM*; Pf growth 96h: 10%

Results for COc1cccc(C(C(=O)NC2CCCC2)N(C(=O)c2ccco2)c2ccccc2F)c1OC (centres undefined) ?
HCV inh: 7%; HCMV antiviral: 25; Pf growth 48h: 8.3µM*; Pf growth 96h: 31%

How did Cc1ccc(Sc2cc(C(=O)NCCN(C)C)c3ccccc3n2)cc1 do in these assays?
HCV inh: -24%; HCMV antiviral: -38; Pf growth 48h: inconclusive; Pf growth 96h: 27%

What do the screens show for `CCN(CC)CCN1C(=O)/C(=C\c2ccc(Cl)c([N+](=O)[O-])c2)SC1=Nc1ccc(OC)cc1`?
HCV inh: inconclusive; HCMV antiviral: -99*; Pf growth 48h: inconclusive; Pf growth 96h: 11%

Results for COc1ccc(CCNC(=O)c2ccc(SC)cc2OC)cc1 ?
HCV inh: -24%; HCMV antiviral: -28; Pf growth 48h: inconclusive; Pf growth 96h: 2.6µM*

What do the screens show for `COc1ccc2c(c1)c(CC(=O)Nc1cc(C)ccc1C)c(C)n2C(=O)c1ccc(Cl)cc1`?
HCV inh: -19%; HCMV antiviral: -13; Pf growth 48h: inconclusive; Pf growth 96h: 12µM*

Results for CCOC(=O)c1c(S(=O)(=O)NCC(=O)Nc2ccc(C(C)=O)cc2)c(C)n(C)c1C ?
HCMV antiviral: 1

What do the screens show for `CCc1ccc(OCC(=O)NCC(c2ccc(Cl)cc2)N2CCOCC2)cc1` (centres undefined)?
HCMV antiviral: -11

Results for CC(C)CNS(=O)(=O)c1ccc(S(=O)(=O)N2CCN(C3CCCC3)CC2)cc1 ?
HCV inh: -10%; HCMV antiviral: -101*; Pf growth 48h: inconclusive; Pf growth 96h: 45%

Results for O=C(c1cc2nc(-c3cccs3)cc(C(F)(F)F)n2n1)N1CCCc2ccccc21 ?
HCV inh: 10µM*; HCMV antiviral: inconclusive; Pf growth 48h: inconclusive; Pf growth 96h: inconclusive

What do the screens show for `CCc1ccc(C(=O)N2CCC(c3nc4ccccc4s3)CC2)cc1`?
HCV inh: -22%; HCMV antiviral: -1; Pf growth 48h: 13%; Pf growth 96h: 3.3µM*

How did CC(=O)Nc1ccc(C(=O)Nc2cc(C)on2)cc1 do in these assays?
HCV inh: 14%; HCMV antiviral: 27; Pf growth 48h: 63%; Pf growth 96h: 18%

What do the screens show for `CC(C(=O)Nc1ccc(O)cc1)c1cccc(C(=O)c2ccccc2)c1` (centres undefined)?
HCV inh: 13µM*; HCMV antiviral: -63*; Pf growth 48h: 4%; Pf growth 96h: 12%

How did CCCCOc1ccc(N(CC(=O)NC2CCCCC2)C(=O)CCC(=O)Nc2ccccn2)cc1 do in these assays?
HCV inh: inconclusive; HCMV antiviral: 16; Pf growth 48h: 12µM*; Pf growth 96h: inconclusive

What do the screens show for `COc1ccc(N2CCN(c3cc(C)c4ccc(C)cc4n3)CC2)cc1`?
HCV inh: -15%; HCMV antiviral: -64*; Pf growth 48h: -19%; Pf growth 96h: 0%

What do the screens show for `CCN(CC)c1ccc(NC(=O)COc2ccccc2C#N)cc1S(=O)(=O)Nc1ccccc1OC`?
HCV inh: inconclusive; HCMV antiviral: -13; Pf growth 48h: 1.7µM*; Pf growth 96h: 9.3µM*

What do the screens show for `Cc1cc(NC(=O)c2ccco2)ccc1NC(=O)Cc1cccs1`?
HCV inh: -13%; HCMV antiviral: -22; Pf growth 48h: 61%; Pf growth 96h: 6.6µM*

How did COCCCNC(=O)c1csc([C@H]2C[C@H](O)[C@@H](CO)O2)n1 do in these assays?
HCMV antiviral: -100*

What do the screens show for `Cc1cccc(CN2C(=O)NC(c3ccccc3)(c3ccccc3)C2=O)c1`?
HCV inh: -13%; HCMV antiviral: -69*; Pf growth 48h: 10µM*; Pf growth 96h: inconclusive

Results for COc1cccc(OCC(O)CN2CCN(CCN3C(=O)c4cccc5cccc(c45)C3=O)CC2)c1 (centres undefined) ?
HCV inh: inconclusive; HCMV antiviral: inconclusive; Pf growth 48h: inconclusive; Pf growth 96h: 2%

What do the screens show for `Cc1cc(N2CCOCC2)nc2ccc(NC(=O)CCC(=O)N3CCN(c4ccccc4F)CC3)cc12`?
HCV inh: 22µM*; HCMV antiviral: 11; Pf growth 48h: -13%; Pf growth 96h: 21%

What do the screens show for `CC(C)[C@@H](C(=O)N[C@@H](C(=O)O)c1ccccc1)N1C(=O)N2CCc3c([nH]c4ccccc34)[C@@]2(C)C1=O`?
HCV inh: -2%; HCMV antiviral: -24; Pf growth 48h: 22%; Pf growth 96h: -7%

Results for CNc1ccc(Br)cc(C(=O)/C=C/c2cccc(OC)c2)c1=O ?
HCV inh: 11µM*; HCMV antiviral: -85*; Pf growth 48h: inconclusive; Pf growth 96h: inconclusive

What do the screens show for `COc1ccccc1C(=O)NCCn1cc(SCC(=O)Nc2ccccc2F)c2ccccc21`?
HCMV antiviral: 1

Results for CCCn1c(N)c(C(=O)CSc2nnc(C3CC3)n2-c2ccccc2)c(=O)[nH]c1=O ?
HCV inh: inconclusive; HCMV antiviral: -28; Pf growth 48h: inconclusive; Pf growth 96h: 10µM*

Results for Cc1ccc(CN2CCCn3nc(C(=O)NC(C)C)cc3C2=O)cc1 ?
HCMV antiviral: 2

Screening data from PubChem BioAssay.
